A selection: hits, their analogues and other compounds. The true share with any hit is near 2.2%.
PvdQ inh = blocks Pseudomonas aeruginosa PvdQ acylase activity; purified PvdQ acylase, fluorescence plate reader; inhibition, % at 10 µM; 340,000 compounds, 0.063% hits; AID 488965; in the data active = inhibition above about 30%, passing the limit was not always enough;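 note: 0% = vehicle neutral wells and 100% = reference inhibitor wells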
Mot1-301 SUMO = SUMOylation pathway inhibition by Mot1-301 growth rescue | AID 2716 | growth rescue, % at 18.8 µM | 320,000 compounds, 1% hits | S. cerevisiae Mot1-301 growth rescue, ATP luminescence, 38.5C; percent above DMSO median, 100 means doubled;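 active = every valid replicate shows activation above 250% relative to neutral control wells; inactive = the rest, any valid replicate at or below 250%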;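 note: OY570 slx delta 5 strain wells were the positive control but not used for scaling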
pCIP destab = lowers stability of the mouse p/CIP coactivator protein; 290,000 compounds, 0.01% hits; AID 1984; decrease of EGFP signal, % at 10 µM; Q05BA5; F442A p/CIP-EGFP cells, EGFP fluorescence, 16 h;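 active = EGFP signal decrease of at least 30% at 10 µM or well 3 SD below plate mean, unless failing retest; inactive = the rest, including hits failing retest or dose response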
HDAC3 inhib = blocks human histone deacetylase 3. O15379. recombinant HDAC3, fluorogenic peptide/trypsin coupled, fluorescence. inhibition, % at 8.3 µM. 320,000 compounds, 0.15% hits; in the data active = inhibition above about 26%, passing the limit was not always enough
Target sequence (O15379 whole entry, looked up): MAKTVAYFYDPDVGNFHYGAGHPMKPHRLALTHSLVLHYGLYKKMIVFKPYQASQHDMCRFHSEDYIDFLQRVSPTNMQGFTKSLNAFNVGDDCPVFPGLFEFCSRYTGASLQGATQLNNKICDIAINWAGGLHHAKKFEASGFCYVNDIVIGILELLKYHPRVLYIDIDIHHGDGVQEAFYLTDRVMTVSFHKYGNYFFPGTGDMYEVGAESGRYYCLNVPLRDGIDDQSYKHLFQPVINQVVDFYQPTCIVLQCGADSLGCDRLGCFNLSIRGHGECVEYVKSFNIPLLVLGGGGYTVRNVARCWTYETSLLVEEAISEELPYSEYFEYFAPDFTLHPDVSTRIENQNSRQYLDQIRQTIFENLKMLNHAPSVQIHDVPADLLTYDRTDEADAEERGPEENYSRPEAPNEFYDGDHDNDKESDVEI
PHOSPHO1 block = inhibitors of human PHOSPHO1 phosphatase. Q8TCT1. recombinant PHOSPHO1, absorbance phosphatase assay. inhibition, % at 13.3 µM. 290,000 compounds, 1.1% hits. AID 1565; in the data active = inhibition above about 60%
JMJD2C inh = inhibitors of human GASC-1 (JMJD2C) demethylase. GST-JMJD2C(1-420) H3K9me3 demethylation, DELFIA europium. inhibition, % at 2.35 µM. 330,000 compounds, 0.069% hits. AID 2099;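 active = more than half of a compound's replicate wells show inhibition beyond 50%, single wells judged on their own value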;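 note: signal counts dimethyl H3K9 product captured on neutravidin plate; 0% = median of DMSO wells and 100% = 0.3 times that DMSO median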
Active calls of the source: *; i = inactive; / = not tested or not shown.

SMILES	PvdQ inh	Mot1-301 SUMO	pCIP destab	HDAC3 inhib	PHOSPHO1 block	JMJD2C inh
O=C(CN1CCC(NC(=O)c2ccccc2F)CC1)Nc1ccc2c(c1)OCO2	-4	667*	-8	-4	41	1
CN1CCN(S(=O)(=O)c2ccc(Br)s2)CC1	1	-18	0	0	18	3
Cc1nc2scc(-c3cccs3)c2c(=O)[nH]1	-11	5	-21	-6	-1	-3
CC(=O)N1c2ccccc2C2(O)N=C(C)SC12 (centres undefined)	-11	9	3	5	72*	12
CCN(Cc1ccncc1)C(=O)c1ccccc1NS(=O)(=O)c1ccc(F)cc1	1	43	3	2	-1	1
COc1ccc(CNCC(=O)Nc2cc(C)nn2-c2nc(C)cc(C)n2)cc1OC	/	63	14	-2	11	-9
COc1ccc(Cl)cc1NC(=O)c1cccc(-n2cnnn2)c1	8	/	/	/	/	/
Cc1cccnc1NCc1ccc(O)c2ncccc12	-7	-4	-1	1	78*	-15
CCOC(=O)c1csc(NC(=O)c2ccc(C#N)cc2)n1	15	i	13	-2	48	2
CCCOc1ccc2nc(C)c(CCC)c(SC(=N)N)c2c1	-18	30	-2	0	67*	20
COc1cccc(CN2CC(C(=O)NCc3ccc(Cl)s3)CCC2=O)c1 (centres undefined)	-15	/	-12	/	41	3
Cc1n[nH]c(=O)c2c(NC(=O)CSc3nn(-c4ccc(F)cc4)c(=S)s3)oc(C)c12	-21	20	/	45*	/	/
COc1ccc(CNC(=O)CN(C)S(=O)(=O)c2ccc(Cl)cc2)cc1	-6	339*	18	-1	39	1
O=C(O)c1cc(-c2ccc(Cl)s2)nc2ccccc12	-9	-14	0	-7	10	3
S=c1[nH]nc(-c2ccccn2)n1/N=C/c1cccc2ccccc12	9	-25	-3	17	78*	9
COc1ccc(OC)c(NC(=O)CCC(=O)Oc2ccc(C)cc2)c1	-15	-5	14	2	19	-18
O=C(COC(=O)c1ccc([N+](=O)[O-])o1)Nc1ccc(Br)cc1F	0	337*	/	0	/	-3
CN1CCN(c2oc(COc3ccc(-c4ccccc4)cc3)nc2C#N)CC1	8	563*	-6	2	14	4
O=C(NNC(=O)c1ccc(-n2cncn2)c([N+](=O)[O-])c1)c1cccc(Cl)c1	-10	-2	/	3	/	55
COc1ccc(C(=O)Nc2ccc(C(=O)N3CCCCC3C)cc2)c(OC)c1OC (centres undefined)	-2	6	-11	-1	75*	1
O=C1c2ccccc2C(=O)C12OC2c1cccc2ccccc12 (centres undefined)	-3	1	0	2	66*	32
O=C1Nc2ccc(Br)cc2/C1=C/c1ccc(C(=O)O)cc1	/	-3	-9	-1	/	0
COc1ccc(NC(=S)N2CCN(S(=O)(=O)c3ccc(F)cc3)CC2)cc1	-10	0	-4	1	66*	-2
C=CCN(C(=O)Cn1c(C(=O)OC)cc2oc(C)cc21)c1ccccc1	-8	5	-4	-7	74*	-1
S=C(Nc1ccc(Cc2ccncc2)cc1)Nc1cccc(Cl)c1	-16	366	1	/	8	5
SMILES	PvdQ inh	Mot1-301 SUMO	pCIP destab	HDAC3 inhib	PHOSPHO1 block	JMJD2C inh
CCc1ccc(NC(=O)COC(=O)c2nc3nc(C)cc(C)n3n2)cc1	1	27	/	-7	/	2
Cn1c(SCC(=O)NCc2ccco2)nnc1-c1ccccc1	-16	-15	-1	4	3	7
COc1ccccc1CNC(=O)CN(c1ccc(C)cc1)S(=O)(=O)c1c(C)noc1C	-5	0	3	0	12	-14
O=C(NCCCN1CCOCC1)c1ccc(CNS(=O)(=O)c2ccc(F)cc2)cc1	3	-1	-4	-4	18	-13
Cc1cc(C)n(C(C)CNS(=O)(=O)c2ccc(Cl)cc2)n1 (centres undefined)	-19	-10	-6	1	22	-5
O=P(Cc1nnco1)(c1ccccc1)c1ccccc1	3	340*	-20	-13	8	-3
CC1Oc2ccccc2C=C1C1/C(=C(/O)c2ccccc2)C(=O)C(=O)N1CCCN(C)C (centres undefined)	-10	286*	-1	-7	21	-4
CC(=O)Nc1ccc2c(CSc3nnc(N)s3)cc(=O)oc2c1	18	18	-19	/	69*	0
Cc1ccc(-c2cc(-c3ccc(C)o3)nc(N)c2C#N)cc1	4	295	-29	-6	50	-4
CC(=O)c1ccc(OCCOc2ccc([N+](=O)[O-])cc2)cc1	-1	15	2	7	34	3
Nc1c(C(=O)NCc2cccnc2)sc(=S)n1-c1ccccc1	8	-13	6	2	96*	-1
N#Cc1ccc(CN2CCN(C(=O)CC(NC(=O)c3ccccc3)c3ccccc3)CC2)cc1 (centres undefined)	-11	5	-20	-12	14	-2
COc1ccc(NC(=O)c2ccc(S(=O)(=O)N3CC(C)CC(C)C3)cc2)cc1S(N)(=O)=O (centres undefined)	-19	-4	/	-79	/	-2
c1ccc2c(c1)OCC(c1nn3c(Cn4nnc5ccccc54)nnc3s1)O2 (centres undefined)	16	-5	-7	-1	62*	0
N#Cc1c2n(c(=S)n(-c3ccccc3)c1=O)CCCCC2	-15	-6	-6	8	64*	-11
Cc1ccccc1-c1cc(C(=O)N/N=C/c2cccnc2)c2ccccc2n1	-9	-5	-7	2	66*	17
O=C(CCNC(=O)c1ccc(Br)cc1)NNC(=O)C1COc2ccccc2O1 (centres undefined)	6	0	/	0	/	-22
CCOC(=O)C1CCN(C(=O)CCc2ccc(S(=O)(=O)NCC(C)C)cc2)CC1	-16	-2	-2	-2	60*	-25
CN=c1sc2c(n1C)C(=O)c1ccccc1C2=O	-13	/	/	/	/	/
c1cn2cc(-c3ccc4c(c3)OCO4)nc2s1	10	-3	3	9	68*	-3
c1ccc(CCc2nn3c(Cn4nnc5ccccc54)nnc3s2)cc1	-9	-11	-5	0	37	-14

Screening results (PubChem)
